ChEMBL document CHEMBL1961873, “Compounds: GSK PKIS; Assays: Nanosyn kinase panel” (2012)

Columns and labels:
[1] = target: T1, Inhibitor of nuclear factor kappa-B kinase subunit epsilon (Homo sapiens) (UniProt Q14164); details: at 1 µM;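 note: reported values are averaged percent inhibition figures against human IKKε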
T1 sequence (whole entry): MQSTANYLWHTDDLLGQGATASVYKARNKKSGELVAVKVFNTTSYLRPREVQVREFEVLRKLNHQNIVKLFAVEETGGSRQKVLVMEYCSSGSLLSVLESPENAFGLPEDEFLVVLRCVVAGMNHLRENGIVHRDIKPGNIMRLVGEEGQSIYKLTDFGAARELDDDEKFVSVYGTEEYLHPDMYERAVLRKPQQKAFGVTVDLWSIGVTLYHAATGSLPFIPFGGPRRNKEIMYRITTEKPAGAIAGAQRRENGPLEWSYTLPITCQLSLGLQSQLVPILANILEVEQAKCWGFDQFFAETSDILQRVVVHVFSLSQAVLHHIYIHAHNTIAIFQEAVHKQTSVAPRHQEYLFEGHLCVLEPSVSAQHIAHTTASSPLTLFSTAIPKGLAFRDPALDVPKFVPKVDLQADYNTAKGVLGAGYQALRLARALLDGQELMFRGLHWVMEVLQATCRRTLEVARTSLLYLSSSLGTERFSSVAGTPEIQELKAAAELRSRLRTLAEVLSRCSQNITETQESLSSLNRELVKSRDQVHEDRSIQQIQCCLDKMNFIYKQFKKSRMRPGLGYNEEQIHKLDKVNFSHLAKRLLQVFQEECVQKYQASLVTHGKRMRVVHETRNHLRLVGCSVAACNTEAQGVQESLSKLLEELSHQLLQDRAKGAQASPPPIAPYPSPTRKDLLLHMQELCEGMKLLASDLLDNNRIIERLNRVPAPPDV

[2] = target: T2, Serine/threonine-protein kinase Nek1 (Homo sapiens) (UniProt Q96PY6); details: at 0.1 µM
T2 sequence (whole entry): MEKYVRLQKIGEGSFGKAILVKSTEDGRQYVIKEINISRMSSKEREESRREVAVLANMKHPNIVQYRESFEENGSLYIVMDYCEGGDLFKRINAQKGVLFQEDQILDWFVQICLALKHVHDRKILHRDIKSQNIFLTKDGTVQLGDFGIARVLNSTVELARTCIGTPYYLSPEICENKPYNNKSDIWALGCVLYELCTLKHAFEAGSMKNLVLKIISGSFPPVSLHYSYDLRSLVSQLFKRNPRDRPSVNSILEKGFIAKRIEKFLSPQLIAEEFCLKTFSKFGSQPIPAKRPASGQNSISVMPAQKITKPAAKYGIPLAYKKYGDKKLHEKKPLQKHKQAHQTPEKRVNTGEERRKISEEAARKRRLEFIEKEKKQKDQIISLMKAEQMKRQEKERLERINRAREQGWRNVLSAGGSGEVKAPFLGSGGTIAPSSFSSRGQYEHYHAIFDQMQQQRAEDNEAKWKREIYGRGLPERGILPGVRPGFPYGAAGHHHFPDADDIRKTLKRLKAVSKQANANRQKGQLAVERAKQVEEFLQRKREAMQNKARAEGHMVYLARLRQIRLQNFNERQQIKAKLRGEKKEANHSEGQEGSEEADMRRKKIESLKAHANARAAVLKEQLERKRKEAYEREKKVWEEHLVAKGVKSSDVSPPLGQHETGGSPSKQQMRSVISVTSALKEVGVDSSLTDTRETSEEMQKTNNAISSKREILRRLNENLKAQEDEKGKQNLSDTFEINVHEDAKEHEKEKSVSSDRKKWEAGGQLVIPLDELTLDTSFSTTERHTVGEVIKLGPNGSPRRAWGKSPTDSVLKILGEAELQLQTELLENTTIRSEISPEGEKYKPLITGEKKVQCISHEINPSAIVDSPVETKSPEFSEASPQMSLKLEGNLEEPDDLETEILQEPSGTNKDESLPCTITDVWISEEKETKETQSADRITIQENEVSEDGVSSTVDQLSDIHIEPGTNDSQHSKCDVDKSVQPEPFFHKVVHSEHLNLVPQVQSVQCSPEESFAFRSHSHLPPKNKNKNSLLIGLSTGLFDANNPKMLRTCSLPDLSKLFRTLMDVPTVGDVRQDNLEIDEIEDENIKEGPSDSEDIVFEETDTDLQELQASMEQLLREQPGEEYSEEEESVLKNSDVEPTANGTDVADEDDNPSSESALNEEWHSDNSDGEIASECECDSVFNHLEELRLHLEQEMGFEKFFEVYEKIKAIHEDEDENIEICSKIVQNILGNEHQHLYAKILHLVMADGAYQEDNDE

[3] = target: T2, Serine/threonine-protein kinase Nek1 (Homo sapiens); details: at 1 µM
[4] = target: T3, Serine/threonine-protein kinase Nek2 (Homo sapiens) (UniProt P51955); details: at 0.1 µM
T3 sequence (whole entry): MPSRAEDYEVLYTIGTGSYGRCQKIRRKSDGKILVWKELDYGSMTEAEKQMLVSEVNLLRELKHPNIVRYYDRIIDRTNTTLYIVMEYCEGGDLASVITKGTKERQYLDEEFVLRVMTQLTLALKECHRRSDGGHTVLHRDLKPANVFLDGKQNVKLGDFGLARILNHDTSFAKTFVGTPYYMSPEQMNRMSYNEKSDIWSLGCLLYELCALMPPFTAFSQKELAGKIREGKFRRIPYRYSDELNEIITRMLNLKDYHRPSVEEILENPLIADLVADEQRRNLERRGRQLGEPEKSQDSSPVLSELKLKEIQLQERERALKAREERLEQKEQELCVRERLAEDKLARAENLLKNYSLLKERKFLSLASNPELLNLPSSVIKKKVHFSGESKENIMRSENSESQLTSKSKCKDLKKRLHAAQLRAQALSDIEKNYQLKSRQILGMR

[5] = target: T3, Serine/threonine-protein kinase Nek2 (Homo sapiens); details: at 1 µM
[6] = target: Serine/threonine-protein kinase Nek6 (Homo sapiens) (UniProt Q9HC98); details: at 0.1 µM
[7] = target: Serine/threonine-protein kinase Nek6 (Homo sapiens) (UniProt Q9HC98); details: at 1 µM
[8] = target: Serine/threonine-protein kinase Nek7 (Homo sapiens) (UniProt Q8TDX7); details: at 0.1 µM
[9] = target: Serine/threonine-protein kinase Nek7 (Homo sapiens) (UniProt Q8TDX7); details: at 1 µM
[10] = target: T4, Serine/threonine-protein kinase Nek9 (Homo sapiens) (UniProt Q8TD19); details: at 0.1 µM
T4 sequence (whole entry): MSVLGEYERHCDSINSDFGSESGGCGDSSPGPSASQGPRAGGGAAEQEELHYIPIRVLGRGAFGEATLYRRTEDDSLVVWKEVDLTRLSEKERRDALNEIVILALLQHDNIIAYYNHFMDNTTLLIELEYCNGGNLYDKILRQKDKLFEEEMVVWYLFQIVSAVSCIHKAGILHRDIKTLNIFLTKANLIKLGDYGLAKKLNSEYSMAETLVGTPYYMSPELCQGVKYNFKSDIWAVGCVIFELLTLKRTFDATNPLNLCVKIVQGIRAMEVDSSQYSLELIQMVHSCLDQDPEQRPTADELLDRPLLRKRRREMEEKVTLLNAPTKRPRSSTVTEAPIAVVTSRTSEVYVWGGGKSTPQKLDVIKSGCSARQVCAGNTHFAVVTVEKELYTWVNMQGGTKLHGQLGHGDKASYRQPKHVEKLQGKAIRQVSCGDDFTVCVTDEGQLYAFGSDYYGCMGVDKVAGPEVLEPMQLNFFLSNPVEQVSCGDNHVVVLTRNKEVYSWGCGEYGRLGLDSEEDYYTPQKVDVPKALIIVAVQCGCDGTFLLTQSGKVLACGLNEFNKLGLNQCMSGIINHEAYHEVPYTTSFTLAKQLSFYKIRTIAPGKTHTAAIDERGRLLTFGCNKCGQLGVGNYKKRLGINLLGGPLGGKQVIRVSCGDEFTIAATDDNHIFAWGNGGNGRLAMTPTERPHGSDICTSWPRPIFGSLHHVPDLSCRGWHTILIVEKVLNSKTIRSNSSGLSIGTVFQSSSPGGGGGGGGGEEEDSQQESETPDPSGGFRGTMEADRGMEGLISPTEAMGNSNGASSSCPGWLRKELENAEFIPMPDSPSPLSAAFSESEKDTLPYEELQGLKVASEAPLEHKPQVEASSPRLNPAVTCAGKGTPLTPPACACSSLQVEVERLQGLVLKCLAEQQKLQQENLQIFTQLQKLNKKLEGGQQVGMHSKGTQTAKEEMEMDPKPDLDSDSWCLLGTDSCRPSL

[11] = target: T4, Serine/threonine-protein kinase Nek9 (Homo sapiens); details: at 1 µM
[12] = target: Serine/threonine-protein kinase PLK1 (Homo sapiens) (UniProt P53350); details: at 0.1 µM
[13] = target: Serine/threonine-protein kinase PLK1 (Homo sapiens) (UniProt P53350); details: at 1 µM
[14] = target: T5, Dual specificity protein kinase TTK (Homo sapiens) (UniProt P33981); details: at 0.1 µM
T5 sequence (whole entry): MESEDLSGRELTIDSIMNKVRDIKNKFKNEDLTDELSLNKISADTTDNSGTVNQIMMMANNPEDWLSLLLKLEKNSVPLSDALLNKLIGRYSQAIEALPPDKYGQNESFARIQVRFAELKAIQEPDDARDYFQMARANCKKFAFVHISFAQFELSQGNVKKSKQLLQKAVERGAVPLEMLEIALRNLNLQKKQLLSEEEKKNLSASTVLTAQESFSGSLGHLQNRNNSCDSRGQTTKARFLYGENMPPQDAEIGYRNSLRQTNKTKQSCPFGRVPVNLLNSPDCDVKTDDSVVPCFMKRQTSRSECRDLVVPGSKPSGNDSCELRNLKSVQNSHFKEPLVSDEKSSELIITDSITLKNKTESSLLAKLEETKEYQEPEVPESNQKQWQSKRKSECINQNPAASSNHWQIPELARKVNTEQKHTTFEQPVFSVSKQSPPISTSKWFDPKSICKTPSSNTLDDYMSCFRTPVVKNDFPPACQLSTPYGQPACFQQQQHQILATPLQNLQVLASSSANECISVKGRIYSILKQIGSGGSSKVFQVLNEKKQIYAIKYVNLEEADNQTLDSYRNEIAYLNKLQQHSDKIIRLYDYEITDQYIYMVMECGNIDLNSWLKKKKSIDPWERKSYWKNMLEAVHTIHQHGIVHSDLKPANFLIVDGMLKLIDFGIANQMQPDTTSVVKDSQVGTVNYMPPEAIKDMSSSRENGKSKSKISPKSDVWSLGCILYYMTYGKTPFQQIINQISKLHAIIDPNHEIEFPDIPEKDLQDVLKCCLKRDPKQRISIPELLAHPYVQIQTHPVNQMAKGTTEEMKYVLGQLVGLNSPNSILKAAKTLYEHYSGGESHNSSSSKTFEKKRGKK

[15] = system: T6, Receptor-type tyrosine-protein kinase FLT3 (Homo sapiens), P36888 [D835Y]; details: at 1 µM
T6 sequence (whole entry): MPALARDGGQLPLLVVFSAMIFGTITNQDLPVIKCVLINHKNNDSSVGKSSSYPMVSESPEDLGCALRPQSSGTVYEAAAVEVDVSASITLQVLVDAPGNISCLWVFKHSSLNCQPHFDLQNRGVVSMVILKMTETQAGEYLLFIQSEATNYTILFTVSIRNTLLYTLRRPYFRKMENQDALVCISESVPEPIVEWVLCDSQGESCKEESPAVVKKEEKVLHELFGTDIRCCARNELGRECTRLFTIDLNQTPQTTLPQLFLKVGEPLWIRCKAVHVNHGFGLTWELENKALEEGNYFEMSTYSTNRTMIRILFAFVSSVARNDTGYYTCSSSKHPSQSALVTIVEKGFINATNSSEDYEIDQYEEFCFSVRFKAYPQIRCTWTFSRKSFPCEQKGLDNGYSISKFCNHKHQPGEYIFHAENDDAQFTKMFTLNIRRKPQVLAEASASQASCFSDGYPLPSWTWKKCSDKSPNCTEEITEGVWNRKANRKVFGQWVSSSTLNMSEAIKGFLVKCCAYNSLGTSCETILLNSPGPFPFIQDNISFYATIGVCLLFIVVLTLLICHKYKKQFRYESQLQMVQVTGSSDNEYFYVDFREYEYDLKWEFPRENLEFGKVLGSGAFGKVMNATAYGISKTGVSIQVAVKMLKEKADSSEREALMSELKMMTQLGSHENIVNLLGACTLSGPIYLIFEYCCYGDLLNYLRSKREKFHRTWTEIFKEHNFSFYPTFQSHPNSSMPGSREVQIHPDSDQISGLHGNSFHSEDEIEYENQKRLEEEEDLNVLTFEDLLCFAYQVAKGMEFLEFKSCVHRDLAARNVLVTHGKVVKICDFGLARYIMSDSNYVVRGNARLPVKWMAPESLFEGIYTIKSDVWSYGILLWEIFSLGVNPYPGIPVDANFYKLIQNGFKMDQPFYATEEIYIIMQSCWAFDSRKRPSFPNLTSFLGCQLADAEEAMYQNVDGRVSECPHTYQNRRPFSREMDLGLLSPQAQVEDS

[16] = target: Vascular endothelial growth factor receptor 3 (Homo sapiens) (UniProt P35916); details: at 0.1 µM
[17] = target: Vascular endothelial growth factor receptor 3 (Homo sapiens) (UniProt P35916); details: at 1 µM
[18] = target: Macrophage colony-stimulating factor 1 receptor (Homo sapiens) (UniProt P07333); details: at 0.1 µM
[19] = target: Macrophage colony-stimulating factor 1 receptor (Homo sapiens) (UniProt P07333); details: at 1 µM
[20] = target: Tyrosine-protein kinase Fyn (Homo sapiens) (UniProt P06241); details: at 0.1 µM
Chain of Tyrosine-protein kinase Fyn (Homo sapiens) (P06241 2-537 limits assumed): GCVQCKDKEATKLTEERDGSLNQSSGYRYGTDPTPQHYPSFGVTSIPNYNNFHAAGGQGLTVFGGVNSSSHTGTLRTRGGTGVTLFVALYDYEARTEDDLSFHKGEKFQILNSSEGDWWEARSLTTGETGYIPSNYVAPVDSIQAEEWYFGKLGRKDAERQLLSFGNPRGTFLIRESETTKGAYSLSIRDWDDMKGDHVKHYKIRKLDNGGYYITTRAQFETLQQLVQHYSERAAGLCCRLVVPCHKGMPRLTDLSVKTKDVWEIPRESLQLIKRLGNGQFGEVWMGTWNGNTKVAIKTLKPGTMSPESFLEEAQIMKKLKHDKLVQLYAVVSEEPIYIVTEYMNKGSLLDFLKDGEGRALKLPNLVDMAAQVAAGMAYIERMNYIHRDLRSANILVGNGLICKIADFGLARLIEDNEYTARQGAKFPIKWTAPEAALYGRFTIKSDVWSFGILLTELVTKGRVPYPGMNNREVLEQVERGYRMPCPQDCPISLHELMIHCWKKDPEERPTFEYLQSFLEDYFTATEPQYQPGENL

Chain of Serine/threonine-protein kinase Nek6 (Homo sapiens) (Q9HC98 whole entry): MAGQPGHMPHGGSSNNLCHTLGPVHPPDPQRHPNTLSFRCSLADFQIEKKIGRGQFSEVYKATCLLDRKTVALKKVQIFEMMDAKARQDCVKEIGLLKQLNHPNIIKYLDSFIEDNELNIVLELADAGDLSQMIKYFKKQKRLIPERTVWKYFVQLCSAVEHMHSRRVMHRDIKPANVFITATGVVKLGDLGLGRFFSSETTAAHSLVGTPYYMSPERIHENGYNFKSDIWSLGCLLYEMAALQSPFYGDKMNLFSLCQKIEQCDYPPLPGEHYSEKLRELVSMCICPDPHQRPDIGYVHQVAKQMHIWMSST
Chain of Vascular endothelial growth factor receptor 3 (Homo sapiens) (P35916 whole entry): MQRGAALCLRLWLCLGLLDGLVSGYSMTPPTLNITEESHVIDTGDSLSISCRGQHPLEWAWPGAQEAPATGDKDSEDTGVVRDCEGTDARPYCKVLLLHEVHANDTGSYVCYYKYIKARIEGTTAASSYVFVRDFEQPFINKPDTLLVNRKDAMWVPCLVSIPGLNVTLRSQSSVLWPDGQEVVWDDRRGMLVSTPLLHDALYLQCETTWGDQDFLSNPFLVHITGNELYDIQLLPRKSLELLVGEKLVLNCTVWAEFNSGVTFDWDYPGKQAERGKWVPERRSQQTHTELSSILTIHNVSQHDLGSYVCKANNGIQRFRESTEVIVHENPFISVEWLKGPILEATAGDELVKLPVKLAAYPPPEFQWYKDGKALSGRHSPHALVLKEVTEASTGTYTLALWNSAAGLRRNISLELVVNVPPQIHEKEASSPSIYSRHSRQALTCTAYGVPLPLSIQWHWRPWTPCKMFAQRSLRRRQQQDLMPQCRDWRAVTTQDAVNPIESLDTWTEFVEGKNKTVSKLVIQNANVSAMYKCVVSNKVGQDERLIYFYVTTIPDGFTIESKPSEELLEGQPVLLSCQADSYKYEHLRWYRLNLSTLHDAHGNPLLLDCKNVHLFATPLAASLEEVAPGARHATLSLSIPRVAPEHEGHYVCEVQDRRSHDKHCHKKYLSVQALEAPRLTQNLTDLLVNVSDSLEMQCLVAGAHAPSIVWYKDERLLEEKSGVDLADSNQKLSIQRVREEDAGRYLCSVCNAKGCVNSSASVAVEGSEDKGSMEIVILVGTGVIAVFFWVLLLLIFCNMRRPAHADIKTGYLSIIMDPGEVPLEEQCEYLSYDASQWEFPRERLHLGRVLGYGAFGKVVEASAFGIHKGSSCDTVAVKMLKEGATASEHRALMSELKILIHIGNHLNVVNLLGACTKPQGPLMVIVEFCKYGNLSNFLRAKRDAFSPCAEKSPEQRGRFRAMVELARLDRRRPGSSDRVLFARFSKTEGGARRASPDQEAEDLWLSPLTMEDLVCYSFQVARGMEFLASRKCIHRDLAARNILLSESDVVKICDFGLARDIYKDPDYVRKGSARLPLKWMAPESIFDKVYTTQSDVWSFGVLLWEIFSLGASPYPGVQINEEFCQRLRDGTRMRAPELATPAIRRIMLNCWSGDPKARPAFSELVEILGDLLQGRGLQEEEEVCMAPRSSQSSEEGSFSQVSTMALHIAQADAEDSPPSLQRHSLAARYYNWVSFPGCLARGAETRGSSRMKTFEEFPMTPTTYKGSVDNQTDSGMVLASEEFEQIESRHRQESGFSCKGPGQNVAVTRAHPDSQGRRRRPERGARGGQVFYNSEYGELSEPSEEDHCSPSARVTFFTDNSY
Chain of Macrophage colony-stimulating factor 1 receptor (Homo sapiens) (P07333 whole entry): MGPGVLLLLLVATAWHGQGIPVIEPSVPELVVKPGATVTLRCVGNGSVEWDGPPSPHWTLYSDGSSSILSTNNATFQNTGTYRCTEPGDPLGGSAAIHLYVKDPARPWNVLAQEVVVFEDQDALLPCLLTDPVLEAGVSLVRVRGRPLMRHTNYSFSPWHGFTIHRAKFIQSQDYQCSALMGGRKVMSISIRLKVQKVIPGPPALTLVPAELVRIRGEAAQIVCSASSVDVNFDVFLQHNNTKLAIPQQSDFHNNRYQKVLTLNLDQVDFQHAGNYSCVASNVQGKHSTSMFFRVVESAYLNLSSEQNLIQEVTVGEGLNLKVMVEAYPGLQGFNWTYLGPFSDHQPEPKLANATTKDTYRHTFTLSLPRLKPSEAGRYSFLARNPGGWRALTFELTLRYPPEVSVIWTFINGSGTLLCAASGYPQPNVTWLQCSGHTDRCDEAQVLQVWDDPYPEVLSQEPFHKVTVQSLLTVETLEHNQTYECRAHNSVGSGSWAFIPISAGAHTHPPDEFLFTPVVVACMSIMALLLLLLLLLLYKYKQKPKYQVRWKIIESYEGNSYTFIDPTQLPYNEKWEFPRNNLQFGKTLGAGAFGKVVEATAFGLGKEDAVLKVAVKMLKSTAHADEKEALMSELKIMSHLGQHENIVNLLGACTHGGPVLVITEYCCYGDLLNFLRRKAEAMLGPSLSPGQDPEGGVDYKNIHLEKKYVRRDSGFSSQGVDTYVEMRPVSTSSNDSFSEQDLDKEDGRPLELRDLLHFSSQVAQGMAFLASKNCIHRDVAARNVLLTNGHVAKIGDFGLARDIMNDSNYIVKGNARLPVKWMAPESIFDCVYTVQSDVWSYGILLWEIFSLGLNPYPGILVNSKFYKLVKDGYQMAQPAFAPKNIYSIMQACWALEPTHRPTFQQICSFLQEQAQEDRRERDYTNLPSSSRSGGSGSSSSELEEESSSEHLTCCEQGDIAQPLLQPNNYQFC
Chain of Serine/threonine-protein kinase PLK1 (Homo sapiens) (P53350 whole entry): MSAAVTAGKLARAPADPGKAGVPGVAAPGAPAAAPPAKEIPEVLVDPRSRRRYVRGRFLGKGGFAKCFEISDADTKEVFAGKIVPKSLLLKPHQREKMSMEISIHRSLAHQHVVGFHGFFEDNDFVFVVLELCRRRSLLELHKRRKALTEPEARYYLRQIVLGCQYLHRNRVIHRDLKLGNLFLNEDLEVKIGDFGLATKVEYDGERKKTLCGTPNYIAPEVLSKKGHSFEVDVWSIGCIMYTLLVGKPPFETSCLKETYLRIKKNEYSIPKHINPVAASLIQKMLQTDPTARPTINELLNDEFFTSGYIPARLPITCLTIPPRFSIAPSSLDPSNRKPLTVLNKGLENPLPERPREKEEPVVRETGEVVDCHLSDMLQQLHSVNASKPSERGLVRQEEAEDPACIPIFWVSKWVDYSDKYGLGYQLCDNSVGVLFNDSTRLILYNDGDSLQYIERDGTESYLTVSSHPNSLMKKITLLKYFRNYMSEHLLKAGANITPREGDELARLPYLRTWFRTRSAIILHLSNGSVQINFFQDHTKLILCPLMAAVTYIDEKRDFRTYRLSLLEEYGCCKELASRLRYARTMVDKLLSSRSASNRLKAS
Chain of Serine/threonine-protein kinase Nek7 (Homo sapiens) (Q8TDX7 whole entry, looked up): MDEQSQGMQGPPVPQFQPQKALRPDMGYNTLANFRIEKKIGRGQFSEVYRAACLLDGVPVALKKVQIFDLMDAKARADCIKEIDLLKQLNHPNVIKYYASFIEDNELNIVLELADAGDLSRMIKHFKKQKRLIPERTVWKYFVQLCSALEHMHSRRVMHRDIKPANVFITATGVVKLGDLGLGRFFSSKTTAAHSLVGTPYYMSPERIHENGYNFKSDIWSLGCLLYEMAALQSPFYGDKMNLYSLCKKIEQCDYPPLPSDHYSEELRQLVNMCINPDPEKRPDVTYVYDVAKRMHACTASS

Compound	inhibition [1] [%]	inhibition [2] [%]	inhibition [3] [%]	inhibition [4] [%]	inhibition [5] [%]	inhibition [6] [%]	inhibition [7] [%]	inhibition [8] [%]	inhibition [9] [%]	inhibition [10] [%]	inhibition [11] [%]	inhibition [12] [%]	inhibition [13] [%]	inhibition [14] [%]	inhibition [15] [%]	inhibition [16] [%]	inhibition [17] [%]	inhibition [18] [%]	inhibition [19] [%]	inhibition [20] [%]
CC(C)(CO)CNC(=O)c1ccc2c(c1)/C(=N/Nc1ccc(S(N)(=O)=O)cc1)C(=O)N2	59.7	0.37	1.29	0.26	0.85	1.63	0.2	-1.3	2.36	2.95	8.02	1.21	0.88	61.5	45.6	4.05	44.3	-6.57	3.69	10.9
N#Cc1c(NC(=O)CN2CCOCC2)sc2c1CCCC2	92	2.42	6.07	4.61	4.37	3.33	5.18	2.96	3.61	6.26	1.68	2.26	2.27	9.9	0.1	0.77	3.83	5.19	2.67	0.52
Cc1ccc2c(-c3ccnc(Nc4ccccc4)n3)c(-c3ccc(F)cc3)nn2n1	3.29	2.02	2.14	4.21	3	4.02	-0.68	2.06	2.94	-1.05	5.94	1.63	1.62	4.36	-2.14	5.68	28.3	10.5	45.1	18.7
